Assay [1] concerns the target Paired box protein Pax-6 (Homo sapiens) (UniProt P26367). The assay is described as follows: ATG_Pax6_CIS: Attagene CIS-FACTORIAL HepG2 Assay for human Paired Box 6 (PAX6) (AID 2282956). Particulars: HepG2 CIS-FACTORIAL PAX6 reporter transcription, RNA readout; actives raise or lower the signal. A digest of the protocol: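 HepG2 cells transiently transfected with multiplexed cis-promoter reporter units (endogenous TF activity) were dosed for 24 h. Reporter mRNA was quantified by RT-PCR, 6-FAM labeling, HpaI digestion and capillary electrophoresis; bidirectional fitting versus DMSO baseline.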

Assay [2] is described as follows: ATG_PXRE_CIS: Attagene CIS-FACTORIAL HepG2 Assay for human Pregnane X Receptor Element (PXRE) (AID 2282957). The note with it: HepG2 Attagene CIS-FACTORIAL PXRE reporter, mRNA; actives raise or lower the signal. A digest of the protocol: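 Transfect HepG2 with MRTUs (cis promoter elements); dose chemical, incubate 24 h; isolate RNA, RT with oligo(dT), PCR, 6-FAM label, HpaI cut, CE. Gain/loss fit vs DMSO.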

Assay [3] can be described thus: ATG_PPRE_CIS: Attagene CIS-FACTORIAL HepG2 Assay for human Peroxisome Proliferator-activated Response Element (PPRE) (AID 2282958). The note with it: HepG2 PPRE cis-element reporter, Attagene transcription factor profiling; actives raise or lower the signal. The method, boiled down: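 Endogenous PPRE-driven transcription is measured in HepG2 cells carrying transfected multi-reporter constructs. Reporter transcripts are quantified by RT-PCR, HpaI digestion and capillary electrophoresis 24 h after dosing. DMSO baseline, bidirectional fit.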

Assay [4] in a line: ATG_RORE_CIS: Attagene CIS-FACTORIAL HepG2 Assay for human RAR-related Orphan Receptor Element (RORE) (AID 2282959). The note with it: HepG2 Attagene cis-factorial RORE reporter, mRNA; actives raise or lower the signal. The method, boiled down: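 RORE reporter transcripts reflecting endogenous factor activity were read after 24 h compound exposure of transfected HepG2 cells, using reverse transcription, PCR, fluorescent labelling and capillary electrophoresis sizing. Gain or loss fitted against DMSO.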

Assay [5] can be described thus: ATG_Sox_CIS: Attagene CIS-FACTORIAL HepG2 Assay for human SRY-box transcription factor (SOX) (AID 2282960). The note with it: HepG2 Attagene cis-factorial SOX reporter, mRNA; actives raise or lower the signal. A digest of the protocol:
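Reporter transcripts, measured by RT-PCR and capillary electrophoresis of labelled fragments, report endogenous SOX transcription factor activity. Transiently transfected human HepG2 cells receive chemical for 24 h; changes in either direction are fitted relative to DMSO.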

In assay [6] the target is Transcription factor Sp1 (Homo sapiens) (UniProt P08047). The assay is described as follows: ATG_Sp1_CIS: Attagene CIS-FACTORIAL HepG2 Assay for human Specificity Protein 1 (Sp1) (AID 2282961). Particulars: HepG2 Sp1 cis-reporter transcription, actives raise or lower the signal. A digest of the protocol: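 Read-out is reporter transcript level, measured by RT-PCR and fluorescent capillary electrophoresis after 24 h chemical treatment. System: transiently transfected HepG2 cells reporting endogenous transcription factor activity; gain or loss fitted against DMSO baseline.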

The nature of assay [7]: ATG_SREBP_CIS: Attagene CIS-FACTORIAL HepG2 Assay for human Sterol Regulatory Element Binding (SREBP) (AID 2282962). Particulars: HepG2 Attagene cis-factorial SREBP reporter, mRNA; actives raise or lower the signal. A digest of the protocol:
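HepG2 cells transiently transfected with multiplexed cis-element reporter units report endogenous transcription factor activity. After 24 h of chemical exposure, reporter mRNA was quantified by RT-PCR, 6-FAM labelling, HpaI digestion and capillary electrophoresis; bidirectional fits used DMSO as baseline.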

For assay [8], the target named is Signal transducer and activator of transcription 3 (Homo sapiens) (UniProt P40763). Put plainly: ATG_STAT3_CIS: Attagene CIS-FACTORIAL HepG2 Assay for human Signal Transducer and Activator of Transcription 3 (STAT3) (AID 2282963). The note with it: HepG2, Attagene cis-factorial STAT3 reporter transcription; actives raise or lower the signal. The method, boiled down: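 Transcript-level reporter assay. HepG2 transient MRTU transfection, 24 h exposure, fluorescence detection after RT-PCR and CE; DMSO baseline.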

Assay [9] can be described thus: ATG_TA_CIS: Attagene CIS-FACTORIAL HepG2 Assay for human TA Basal Promoter (AID 2282964). The note with it: HepG2 Attagene CIS-factorial TA basal promoter reporter; actives raise or lower the signal. The method, boiled down: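 Read-out: fluorescent reporter-transcript fragments resolved by capillary electrophoresis after RT-PCR and HpaI digestion. Source: HepG2 cells carrying transiently transfected multi-reporter cis constructs, treated 24 h. Endpoint fitted bidirectionally relative to DMSO.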

Assay [10] in a line: ATG_TCF_b_cat_CIS: Attagene CIS-FACTORIAL HepG2 Assay for human T-Cell-Factor with beta-catenin (TCF/b-cat) (AID 2282965). Particulars: HepG2 TCF/beta-catenin cis-reporter transcription, actives raise or lower the signal. A digest of the protocol:
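HepG2 cells transiently transfected with multiple cis-promoter-regulated reporter transcription units, so endogenous transcription factor activity is measured. Reporter mRNA read 24 hours after dosing by RT-PCR, fluorescent labelling and capillary electrophoresis; bidirectional fitting against DMSO.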

A short description of assay [11]: ATG_TAL_CIS: Attagene CIS-FACTORIAL HepG2 Assay for human TAL Basal Promoter (AID 2282966).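 Also: background control endpoint measuring basal TAL promoter reporter mRNA not a specific factor.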 Particulars: HepG2 Attagene cis-factorial TAL promoter reporter; actives raise or lower the signal. The method, boiled down: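 Fluorescence of labelled reporter cDNA fragments, resolved by capillary electrophoresis, gave the readout. Human HepG2 liver cells carried transiently transfected cis-element reporter units and were treated for 24 hours; activity was fitted bidirectionally against DMSO.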

A short description of assay [12]: ATG_TGFb_CIS: Attagene CIS-FACTORIAL HepG2 Assay for human Transforming Growth Factor (TGF) (AID 2282967). Particulars: HepG2 Attagene CIS TGFb reporter, mRNA transcription; actives raise or lower the signal. The method, boiled down:
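Transient MRTU transfection of HepG2 (FuGene 6). Dose 24 h. TriZol RNA, oligo(dT) RT, PCR, 6-FAM primer extension, HpaI cut, CE. Bidirectional fit, DMSO = baseline.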

Assay [13] can be described thus: ATG_VDRE_CIS: Attagene CIS-FACTORIAL HepG2 Assay for human Vitamin D Receptor Element (VDRE) (AID 2282968). Particulars: HepG2 VDRE cis-reporter transcription, actives raise or lower the signal. The method, boiled down:
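RT-PCR/CE readout of reporter mRNA; HepG2, transient transfection, 24 h dosing; DMSO baseline; bidirectional analysis.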

Assay [14] addresses Estrogen receptor (Homo sapiens) (UniProt P03372). Put plainly: ATG_ERa_TRANS: Attagene TRANS-FACTORIAL HepG2 Assay for human Estrogen Receptor alpha (ERa) (AID 2282970; active = hit-call score of the fitted dose curve at least 0.9, where 1 is the maximum). Particulars: HepG2 Attagene TRANS ERa GAL4 reporter, mRNA. A digest of the protocol: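 Human liver HepG2, transient transfection of multiple GAL4-UAS reporter units; TRANS format (exogenous NR-Gal4 chimera). 24 h dosing. Readout: reporter mRNA, RT-PCR, 6-FAM primer extension, HpaI digest, capillary electrophoresis. Positive direction vs DMSO.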

Assay [15] concerns the target X-box-binding protein 1 (Homo sapiens) (UniProt P17861). The assay is described as follows: ATG_Xbp1_CIS: Attagene CIS-FACTORIAL HepG2 Assay for human X-box Binding Protein 1 (XBP1) (AID 2282972). The note with it: HepG2 XBP1 cis-element reporter, Attagene multiplex; actives raise or lower the signal. A digest of the protocol:
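HepG2 cells transiently transfected with cis-regulated multiple reporter transcription units; endogenous transcription factor activity measured 24 hours after chemical dosing. Reporter mRNA quantified by RT-PCR, 6-FAM primer extension, HpaI digestion and capillary electrophoresis; bidirectional fitting versus DMSO.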

Assay [16] in a line: ATG_M_19_TRANS: Attagene TRANS-FACTORIAL HepG2 Assay for M19 Transcription Factor (Internal Marker) (AID 2282974; active = hit-call score of the fitted dose curve at least 0.9, where 1 is the maximum). Particulars: HepG2 Attagene TRANS-FACTORIAL M19 internal marker reporter. The method, boiled down:
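Background-control readout: after 24 h chemical exposure of transfected HepG2 carrying GAL4-driven reporter units, RNA was reverse-transcribed, amplified, fluorescently labeled and sized by capillary electrophoresis; gain-of-signal fit against DMSO.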

The nature of assay [17]: ATG_GAL4_TRANS: Attagene TRANS-FACTORIAL HepG2 Assay for GAL4 (Internal Marker) (AID 2282976; active = hit-call score of the fitted dose curve at least 0.9, where 1 is the maximum). The note with it: HepG2 Attagene TRANS GAL4 internal marker reporter. The method, boiled down:
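First, HepG2 cells were transfected with reporter units under GAL4-UAS control. Next, they were treated with chemical for 24 h. Finally, RNA was reverse-transcribed, PCR-amplified, FAM-labelled and resolved by capillary electrophoresis, with induction scored against DMSO.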

For assay [18], the target named is Nuclear receptor subfamily 1 group I member 3 (Homo sapiens) (UniProt Q14994). The assay is described as follows: ATG_CAR_TRANS: Attagene TRANS-FACTORIAL HepG2 Assay for human Constitutive Androstane Receptor (CAR) (AID 2282969; active = hit-call score of the fitted dose curve at least 0.9, where 1 is the maximum;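 also: activators raise reporter mRNA above DMSO so AC50 marks induction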). The note with it: HepG2 Attagene TRANS-FACTORIAL CAR reporter. A digest of the protocol: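 HepG2 cells transiently transfected with multiplexed GAL4-UAS reporter units expressing chimeric NR-Gal4 proteins; compound exposure 24 h. Reporter mRNA measured by RT-PCR, 6-FAM labelling, HpaI digestion and capillary electrophoresis; gain-of-signal fitted against DMSO baseline.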

Assay [19] concerns the target Steroid hormone receptor ERR1 (Homo sapiens) (UniProt P11474). The assay is described as follows: ATG_ERRa_TRANS: Attagene TRANS-FACTORIAL HepG2 Assay for human Estrogen-Related Receptor alpha (ERRa) (AID 2282971; active = hit-call score of the fitted dose curve at least 0.9, where 1 is the maximum). Particulars: HepG2 Attagene TRANS reporter, ERRa transactivation. A digest of the protocol: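 Reporter transcript induction was quantified by RT-PCR and capillary electrophoresis of FAM-labelled, HpaI-cut products after 24 h treatment of HepG2 cells carrying transiently transfected GAL4-UAS reporter units and an exogenous ERRa-Gal4 fusion; activity scored as increase over DMSO.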

Inconclusive results are not listed. Active and inactive are the calls of the source. The calls were made as follows, unless noted: active = hit-call score of the fitted dose curve at least 0.9, where 1 is the maximum; inactive = score below 0.9.

Sequence of Transcription factor Sp1 (Homo sapiens) (P08047 whole entry, looked up): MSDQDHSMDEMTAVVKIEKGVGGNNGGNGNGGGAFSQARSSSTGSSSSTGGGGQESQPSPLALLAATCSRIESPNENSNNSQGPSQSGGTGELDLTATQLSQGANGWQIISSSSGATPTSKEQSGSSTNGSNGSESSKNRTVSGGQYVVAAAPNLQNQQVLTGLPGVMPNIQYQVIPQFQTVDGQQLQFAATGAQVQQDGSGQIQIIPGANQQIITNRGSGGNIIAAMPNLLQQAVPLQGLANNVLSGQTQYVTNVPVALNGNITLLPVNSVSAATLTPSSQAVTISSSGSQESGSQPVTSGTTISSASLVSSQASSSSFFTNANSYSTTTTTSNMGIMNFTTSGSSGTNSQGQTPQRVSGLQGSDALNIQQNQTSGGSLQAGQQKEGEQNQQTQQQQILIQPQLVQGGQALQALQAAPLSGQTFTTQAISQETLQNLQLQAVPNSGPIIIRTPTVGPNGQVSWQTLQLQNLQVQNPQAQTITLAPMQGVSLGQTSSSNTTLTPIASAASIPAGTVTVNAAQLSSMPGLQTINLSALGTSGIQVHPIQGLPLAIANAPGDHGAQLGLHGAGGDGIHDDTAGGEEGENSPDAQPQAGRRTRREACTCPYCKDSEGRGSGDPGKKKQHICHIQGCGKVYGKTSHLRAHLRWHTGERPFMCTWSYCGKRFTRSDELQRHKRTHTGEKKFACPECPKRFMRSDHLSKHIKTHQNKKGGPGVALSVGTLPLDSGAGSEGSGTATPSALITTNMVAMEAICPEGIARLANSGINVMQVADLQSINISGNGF
Sequence of Paired box protein Pax-6 (Homo sapiens) (P26367 whole entry, looked up): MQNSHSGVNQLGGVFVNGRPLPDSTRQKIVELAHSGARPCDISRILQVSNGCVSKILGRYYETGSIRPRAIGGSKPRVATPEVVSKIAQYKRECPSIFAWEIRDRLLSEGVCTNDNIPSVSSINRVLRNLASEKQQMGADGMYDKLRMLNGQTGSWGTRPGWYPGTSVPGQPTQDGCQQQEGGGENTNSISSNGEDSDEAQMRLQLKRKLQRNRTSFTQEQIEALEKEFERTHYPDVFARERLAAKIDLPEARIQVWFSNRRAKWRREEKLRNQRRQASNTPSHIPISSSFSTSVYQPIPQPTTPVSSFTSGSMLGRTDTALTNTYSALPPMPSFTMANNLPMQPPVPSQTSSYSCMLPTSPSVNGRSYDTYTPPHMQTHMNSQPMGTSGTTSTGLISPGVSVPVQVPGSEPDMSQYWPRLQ
Sequence of Signal transducer and activator of transcription 3 (Homo sapiens) (P40763 whole entry, looked up): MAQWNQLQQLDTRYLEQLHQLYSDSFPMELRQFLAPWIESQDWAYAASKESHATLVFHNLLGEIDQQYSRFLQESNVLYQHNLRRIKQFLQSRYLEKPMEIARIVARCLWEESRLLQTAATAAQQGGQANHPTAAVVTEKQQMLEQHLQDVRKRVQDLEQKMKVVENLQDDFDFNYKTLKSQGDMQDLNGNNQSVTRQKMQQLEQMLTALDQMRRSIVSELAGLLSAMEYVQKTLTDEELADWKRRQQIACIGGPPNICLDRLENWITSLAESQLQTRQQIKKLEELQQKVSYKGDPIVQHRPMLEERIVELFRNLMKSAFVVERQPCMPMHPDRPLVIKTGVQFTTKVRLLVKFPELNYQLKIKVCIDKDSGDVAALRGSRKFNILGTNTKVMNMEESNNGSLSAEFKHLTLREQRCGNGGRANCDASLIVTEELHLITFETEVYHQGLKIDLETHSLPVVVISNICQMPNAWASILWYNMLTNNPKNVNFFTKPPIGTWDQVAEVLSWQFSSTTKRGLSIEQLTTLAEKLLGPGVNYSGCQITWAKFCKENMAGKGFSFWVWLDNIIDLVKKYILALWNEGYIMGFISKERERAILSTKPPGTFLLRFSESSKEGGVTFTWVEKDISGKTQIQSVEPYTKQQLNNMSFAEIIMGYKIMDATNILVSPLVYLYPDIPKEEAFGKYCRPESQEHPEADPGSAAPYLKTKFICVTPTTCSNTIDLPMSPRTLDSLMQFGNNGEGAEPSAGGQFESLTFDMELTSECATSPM
Sequence of Estrogen receptor (Homo sapiens) (P03372 whole entry, looked up, the tested form may be a part): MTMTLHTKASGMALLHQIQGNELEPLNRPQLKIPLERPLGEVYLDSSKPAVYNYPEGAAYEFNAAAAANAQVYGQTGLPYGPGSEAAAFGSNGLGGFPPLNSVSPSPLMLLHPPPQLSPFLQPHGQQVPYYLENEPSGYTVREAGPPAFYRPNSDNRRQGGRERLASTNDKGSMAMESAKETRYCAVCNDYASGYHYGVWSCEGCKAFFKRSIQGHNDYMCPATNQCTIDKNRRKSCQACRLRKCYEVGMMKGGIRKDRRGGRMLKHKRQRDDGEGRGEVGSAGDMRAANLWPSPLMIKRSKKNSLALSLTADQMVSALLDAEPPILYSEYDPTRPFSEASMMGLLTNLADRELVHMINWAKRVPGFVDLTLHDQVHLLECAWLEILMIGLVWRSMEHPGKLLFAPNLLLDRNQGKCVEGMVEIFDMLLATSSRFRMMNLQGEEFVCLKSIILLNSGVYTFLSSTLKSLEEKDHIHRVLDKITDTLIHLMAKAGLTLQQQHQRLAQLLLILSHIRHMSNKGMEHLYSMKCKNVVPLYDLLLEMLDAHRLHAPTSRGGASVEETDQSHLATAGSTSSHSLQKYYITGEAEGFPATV
Sequence of Steroid hormone receptor ERR1 (Homo sapiens) (P11474 whole entry, looked up, the tested form may be a part): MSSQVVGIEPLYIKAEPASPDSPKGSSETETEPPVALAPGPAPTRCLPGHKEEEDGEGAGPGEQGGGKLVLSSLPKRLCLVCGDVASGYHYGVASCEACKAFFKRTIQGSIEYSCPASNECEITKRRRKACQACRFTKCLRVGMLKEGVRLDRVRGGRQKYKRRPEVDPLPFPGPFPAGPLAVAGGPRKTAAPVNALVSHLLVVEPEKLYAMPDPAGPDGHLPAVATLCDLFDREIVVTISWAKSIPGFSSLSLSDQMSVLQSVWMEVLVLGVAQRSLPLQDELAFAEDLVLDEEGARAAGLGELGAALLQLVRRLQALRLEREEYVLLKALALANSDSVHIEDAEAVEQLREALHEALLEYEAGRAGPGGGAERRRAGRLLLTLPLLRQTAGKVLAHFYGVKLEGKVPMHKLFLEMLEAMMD
Sequence of X-box-binding protein 1 (Homo sapiens) (P17861 whole entry, looked up): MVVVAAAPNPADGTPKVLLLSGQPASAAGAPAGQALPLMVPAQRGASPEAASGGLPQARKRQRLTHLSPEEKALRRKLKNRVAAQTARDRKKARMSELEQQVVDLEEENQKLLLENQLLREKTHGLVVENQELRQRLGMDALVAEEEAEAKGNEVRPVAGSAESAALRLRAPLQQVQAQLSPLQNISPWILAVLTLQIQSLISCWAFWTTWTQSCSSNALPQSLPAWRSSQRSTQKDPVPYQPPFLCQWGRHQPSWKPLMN
Sequence of Nuclear receptor subfamily 1 group I member 3 (Homo sapiens) (Q14994 whole entry, looked up, the tested form may be a part): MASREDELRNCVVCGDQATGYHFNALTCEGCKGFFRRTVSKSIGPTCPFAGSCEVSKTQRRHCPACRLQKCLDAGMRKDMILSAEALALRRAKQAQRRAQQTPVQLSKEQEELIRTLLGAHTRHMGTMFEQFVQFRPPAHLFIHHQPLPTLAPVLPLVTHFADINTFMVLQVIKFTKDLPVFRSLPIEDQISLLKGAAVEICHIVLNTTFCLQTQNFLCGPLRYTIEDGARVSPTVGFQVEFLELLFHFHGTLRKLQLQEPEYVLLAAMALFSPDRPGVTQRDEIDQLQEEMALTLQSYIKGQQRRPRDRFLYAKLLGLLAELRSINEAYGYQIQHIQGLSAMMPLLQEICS

For `OCCC(O)CO` (stereo not drawn), the compound was classed as inactive in assay [1], in [2], in [3], in [4], in assay [5] and in [6]. For the same compound, the call in assay [7], in assay [8], in assay [9], in [10], in assay [11] and in [12] was inactive. Moreover, the result in assay [13], in assay [14], in [15], in assay [16] and in assay [17] was inactive.

On to `Nc1cccnc1N`, for which the outcome in [1], in assay [2], in [3], in [4], in assay [5] and in assay [6] was inactive. For the same compound, the compound was called inactive in assay [7], in assay [8], in assay [9], in assay [10], in assay [11] and in assay [12]. Besides, the outcome in assay [13], in assay [18], in assay [15], in assay [16] and in assay [17] was inactive.

Take `NC(=O)C(F)(F)C(F)(F)C(F)(F)C(F)(F)C(N)=O`: the call in assay [2], in assay [3], in assay [5], in assay [6], in [7] and in assay [8] was inactive. The call in [9], in [10], in assay [11], in assay [12], in [13] and in assay [14] was inactive. The compound was classed as inactive in assay [19], in [15], in assay [16] and in [17].

Regarding `O=S(=O)(O)CCC(F)(F)C(F)(F)C(F)(F)C(F)(F)C(F)(F)C(F)(F)C(F)(F)C(F)(F)F`, the compound was called inactive in assay [2], in assay [3], in assay [4], in assay [5], in assay [6] and in assay [7]. In addition, the outcome in [8], in assay [10], in assay [11], in assay [12], in [14] and in [19] was inactive. Moreover, the call in [15] and in assay [17] was inactive.

As for `COC(F)(C(F)F)C(F)(F)F` (stereo not drawn), the result in assay [2], in [3], in [4], in [5], in assay [6] and in [7] was inactive. For the same compound, the outcome in assay [8], in [11], in assay [12], in assay [13], in assay [14] and in [19] was inactive. The call in assay [15] and in assay [17] was inactive.

For the compound `CN(C(=O)C(F)(F)C(F)(F)C(F)(F)F)[Si](C)(C)C`, the outcome in [1], in assay [2], in [3], in [5], in assay [6] and in assay [7] was inactive. The compound was called inactive in assay [8], in assay [10], in [11], in [12], in [13] and in assay [14]. Further, the compound was called inactive in [19] and in assay [15].

For `Oc1ccc2c(c1)CCC2`, the call in assay [1], in [2], in [3], in assay [4], in assay [5] and in [6] was inactive. Also, the compound was called inactive in assay [7], in assay [8], in [9], in [11], in assay [12] and in [13]. The call in assay [19], in assay [15] and in [17] was inactive. Also, in assay [14], the AC50 was 22.6 µM (active).

For orientation: AC50 means the concentration giving half of the maximal activity seen.

The record behind these values is PubChem BioAssay (EPA / NIEHS).
